This is an account of results in ChEMBL document CHEMBL3988442, “University of Dundee, Small-Polar-MMV Screening Library” (2021).

The campaign covered roughly 85,000 compounds. About 440 (0.52%) showed an effect of 50% or more. The full list was thinned out, with strong results kept by preference.

A short description of this assay: In vitro enzyme assay to detect hydrolysis of chlorophenol red-beta-D-[…] directly proportional to the number of Toxoplasma stably expressing beta-galactosidase. The format is functional, organism-based, Toxoplasma gondii. Set-up: scale not given: in the data most compounds retested in dose-response had high values.

Regarding `Cc1cc(S(=O)(=O)N[C@@H]2CCOC[C@H]2O)n(C)n1`, the “Percent Effect” value (50 µM) is recorded as 15.92%.

For the molecule `Cc1nc(C)c(C(=O)N2CCCC3(CCOC3)C2)s1` (stereo not given), the “Percent Effect” value (50 µM) is -1.962%.

As for `Cc1ccc(OCCNC(=O)CN2CSCC2=O)cc1`, under “50 µM”, the “Percent Effect” value is on record as -3.002%.

On to `O=C(NC1CN(c2ccc(C(F)(F)F)cn2)C1)C1CC1`, for which the “Percent Effect” value (50 µM) is recorded as -14.77%.

With `CCOC(=O)N1CCN(C(=O)c2ccco2)CC1`, the “Percent Effect” value (50 µM) is reported as 9.256%.

As to `Cn1cc(C(O)CN)cn1` (stereo not given), the “Percent Effect” value (50 µM) is 1.018%.

Turning to `Cc1cc(C(=O)Nc2cnn(CC(F)(F)F)c2)nc(N(C)C)n1`, the “Percent Effect” value (10 µM) was determined as 54.34%.

`COCCNc1nnc(-c2ccccn2)s1`: the “Percent Effect” value (10 µM) is 14.66%.

For `CC(C)(C)NCc1ccc(OCc2ccc3c(c2)OCCO3)cc1.Cl`, the “Percent Effect” value (10 µM) amounted to -4.151%.

`Cc1cc(NC(=O)C(C)N(C)Cc2cc(C)on2)on1` (stereo not given): where the note is “50 µM”, the “Percent Effect” value is given as 5.589%.

Consider `COc1cccc2c1OCC(CNS(C)(=O)=O)C2` (stereo not given), for which, under “50 µM”, the “Percent Effect” value was 14.05%.

Turning to `N[C@@H]1CCO[C@H]1c1ccnn1-c1ccccc1`, the “Percent Effect” value (50 µM) worked out at -18.85%.

Take `COc1cc(CN)cc(Br)c1OC`: the “Percent Effect” value (50 µM) is given as 0.1756%.

Consider `O=C(Nc1ccccc1N1CCCC1)C1CCOC1` (stereo not given), for which, for the setting “50 µM”, the “Percent Effect” value is listed as 2.349%.

Consider `CCN(Cc1cccc(F)c1)C1CCS(=O)(=O)C1` (stereo not given), for which, for the setting “50 µM”, the “Percent Effect” value is listed as -4.951%.

Consider `CC(C)c1nsc(NCC2=COCCO2)n1`, for which the “Percent Effect” value (50 µM) is -1.035%.

In the case of `Cc1ccc(CN2CCOC(CCO)C2)c(F)c1` (stereo not given), the “Percent Effect” value (50 µM) is 1.605%.

As to `COc1ccc(NCC(=O)N2CCNC(=O)C2)c(C)c1`, the “Percent Effect” value (50 µM) was determined as 52.04%.

As for `COC(=O)c1ccc(CN2CCCC(CO)C2)cc1` (stereo not given), the “Percent Effect” value (50 µM) is -14.35%.

For the molecule `Cc1cc(C(=O)N2CCN(c3nc4c(C)cccc4s3)CC2)no1`, where the note is “10 µM”, the “Percent Effect” value is given as 11.62%.

`CC(=O)c1csc(C(=O)N2CCCC2C(C)(C)O)c1` (stereo not given): the “Percent Effect” value (50 µM) was -8.417%.

Consider `COCCNc1nc(-c2ccc(S(N)(=O)=O)cc2)cs1`, for which the “Percent Effect” value (50 µM) is listed as 33.23%.

Turning to `CN(CCC#N)CC1CCN(CCO)CC1`, where the note is “50 µM”, the “Percent Effect” value is -6.076%.

In the case of `CCOc1ncccc1C(=O)NCC1CCCN1CC` (stereo not given), the “Percent Effect” value (50 µM) was -0.459%.

`O=C(O)C1CCCN1c1nc(-c2ccc(Cl)cc2)cc(C(F)(F)F)n1` (stereo not given): the “Percent Effect” value (10 µM) turned out to be 8.669%.

For the molecule `NCC(c1ccc(Cl)cc1)N1CCc2sccc2C1` (stereo not given), for the setting “10 µM”, the “Percent Effect” value worked out at 32.54%.

With `CNC(=O)Cc1noc(CCc2cccc(F)c2)n1`, the “Percent Effect” value (50 µM) is on record as -4.248%.

In the case of `Cc1ccc(C)c(-c2[nH]c3ccccc3c2C(=O)O)c1`, where the note is “10 µM”, the “Percent Effect” value is recorded as 7.079%.

As to `OC1CCN(Cc2c(-c3ccco3)[nH]c3ncccc23)CC1`, the “Percent Effect” value (10 µM) is -9.681%.

With `N#Cc1ccc(C(=O)N2CCCO2)nc1`, the “Percent Effect” value (50 µM) is given as -1.519%.

`CC1(c2ccncc2)NC(=O)c2ccccc2N1` (stereo not given): the “Percent Effect” value (50 µM) is 11.28%.

For the molecule `CC(C)Cc1cc(C(=O)N(C)Cc2cnccn2)on1`, the “Percent Effect” value (50 µM) came out at 13.67%.

`CC1(C)CC(n2cccn2)C(C)(C)O1` (stereo not given): for the setting “50 µM”, the “Percent Effect” value was found to be 95.21%.

Regarding `COCCC(C)Nc1c[nH]nc1-c1ccccn1` (stereo not given), the “Percent Effect” value (50 µM) is listed as 4.849%.

In the case of `c1cc(SCCOCC2CCCO2)ccn1` (stereo not given), the “Percent Effect” value (50 µM) stood at 73.14%.

For the molecule `O=C(O)C(F)(F)F.O=C(O)C(F)(F)F.c1ccc(CCN2CCn3cc(Cn4cccn4)nc3C2)cc1`, the “Percent Effect” value (10 µM) is reported as -2.685%.

As to `COc1ccc(C(C)Nc2nc3c(C)nn(C)c3c(=O)n2C)cc1` (stereo not given), the “Percent Effect” value (10 µM) is listed as 18.77%.

For the molecule `COc1ccc2[nH]c(N3CCOCC3)nc2c1`, the “Percent Effect” value (50 µM) was 4.618%.

For the molecule `CC(C)Nc1cc(-c2c[nH]nc2C2CCN(C(=O)C3CCC3)C2)ccn1` (stereo not given), the “Percent Effect” value (10 µM) worked out at 95.4%.

Take `O=C(NCc1cccnc1)c1cn(CCc2ccccc2)nn1`: the “Percent Effect” value (10 µM) was 7.216%.

Regarding `CC(Cc1ccco1)NS(=O)(=O)N1CCCCCC1` (stereo not given), the “Percent Effect” value (10 µM) is recorded as -1.07%.

On to `O=C(NC1(CCO)CCC1)c1c(O)cc(F)cc1F`, for which, under “50 µM”, the “Percent Effect” value came to -3.362%.

In the case of `Cc1ccc(C(=O)NCC(C)(C)N(C)C)cn1`, the “Percent Effect” value (50 µM) amounted to -0.683%.

Turning to `O=C(c1cnsn1)N1CCN(C2CC2)C(=O)C1`, the “Percent Effect” value (50 µM) is listed as 91.53%.

Regarding `COc1ccc(C2CCCN2c2ccnc(C)c2Cl)c(OC)c1` (stereo not given), the “Percent Effect” value (10 µM) is 50.91%.

Regarding `Cc1cc(C(=O)Nc2cn(C)cc(Br)c2=O)[nH]n1`, the “Percent Effect” value (50 µM) amounted to -6.695%.

Consider `COc1c(C(=O)NCc2cccnc2)nnn1Cc1ccc(C)cc1`, for which, for the setting “10 µM”, the “Percent Effect” value is 3.825%.

`CCCn1ccc(NC(=O)NC(C)C)n1`: the “Percent Effect” value (50 µM) is listed as -36%.

In the case of `CSCc1ccc(C(=O)N(C)Cc2cnccn2)o1`, under “50 µM”, the “Percent Effect” value came out at 98.35%.

In the case of `COc1ccc(C)cc1-c1[nH]c2ccccc2c1C(=O)O`, the “Percent Effect” value (10 µM) stood at 55.01%.

In the case of `CNc1ncc2c(n1)CN(CCc1ccc(F)cc1)C2=O`, where the note is “10 µM”, the “Percent Effect” value was -13.73%.

For the molecule `CCOc1ncccc1C(=O)N1CCCN(C)CC1`, the “Percent Effect” value (50 µM) was 3.231%.

Turning to `CN(CC(=O)N1CCOCC1)Cc1cc(Br)cs1`, for the setting “50 µM”, the “Percent Effect” value was determined as 6.245%.

Take `O=C(NCC(F)(F)F)c1ccccc1NCCCO`: under “50 µM”, the “Percent Effect” value is given as 5.629%.

On to `COC(=O)c1cnc(OC)cn1`, for which, for the setting “50 µM”, the “Percent Effect” value turned out to be 10.7%.

On to `Cc1ccc(CN(C)C(=O)Cn2cnnn2)o1`, for which the “Percent Effect” value (50 µM) is on record as 88.2%.

On to `CCOC(=O)C(O)c1cc(Br)c2c(c1)OCO2` (stereo not given), for which the “Percent Effect” value (50 µM) was found to be 60.1%.

Consider `CN(C1CCCCC1)S(=O)(=O)N1CCNCC1`, for which, under “50 µM”, the “Percent Effect” value was 5.411%.

As to `Cc1cc2[nH]c(=O)c(=O)[nH]c2cc1S(=O)(=O)NC1CCCCC1`, the “Percent Effect” value (10 µM) is recorded as 9.258%.

On to `CC1(C)CC(=O)CN1C(=O)c1cc(Cl)c2c(c1)OCO2`, for which, under “50 µM”, the “Percent Effect” value is on record as 7.211%.

`CCCn1c(N2CCCC2)nc2c(C)nn(C)c2c1=O`: the “Percent Effect” value (10 µM) was 74.14%.

Turning to `CCCn1cc(-c2ccnc(NC3CCc4ccccc4C3)n2)c(C)n1` (stereo not given), under “10 µM”, the “Percent Effect” value is 39.11%.

With `OCc1nnc2n1N=C(c1ccc(Cl)cc1)CS2`, where the note is “50 µM”, the “Percent Effect” value was -7.844%.

With `CCN(CCNS(=O)(=O)N1CCOCC1)C(=O)OC(C)(C)C`, the “Percent Effect” value (10 µM) is reported as 51.95%.

Regarding `Cc1cc(C)n(CC(=O)N2CC(C)OCC2(C)C)n1` (stereo not given), the “Percent Effect” value (50 µM) is 5.036%.

With `CCOCC(C)OC(=O)c1ccnn1C` (stereo not given), for the setting “50 µM”, the “Percent Effect” value was found to be 57.1%.

Take `N#CC1CCN(C(=O)c2ccc(SCCO)cc2)CC1`: under “50 µM”, the “Percent Effect” value is -14.8%.

In the case of `Cc1ccc(NC(=O)CN2CCNCC2)c(C)c1`, for the setting “50 µM”, the “Percent Effect” value stood at -5.303%.

`CN(C)c1ncccc1CNC(=O)c1ccoc1`: under “50 µM”, the “Percent Effect” value was -3.271%.

On to `Cn1nccc1CCC(=O)NCCN1CCCC1`, for which the “Percent Effect” value (50 µM) is 10.39%.

For `c1cc(-c2cnccn2)cc(-c2ccn(CCN3CCCC3)n2)c1`, the “Percent Effect” value (10 µM) is reported as 1.269%.

`COc1cccc(-c2noc(C3CCN(Cc4ccccc4F)C3)n2)c1.Cl` (stereo not given): for the setting “10 µM”, the “Percent Effect” value worked out at 11.37%.

Take `O=C(CC1C=CCC1)NCc1ccccn1` (stereo not given): the “Percent Effect” value (50 µM) is recorded as -4.879%.

`COC(=O)C1CCN(C(=O)C2CCCO2)CC1` (stereo not given): for the setting “50 µM”, the “Percent Effect” value is -8.272%.

With `O=C(NCCN1CCOCC1)c1cc(-c2ccc(Cl)s2)[nH]n1`, the “Percent Effect” value (10 µM) was found to be 52.66%.

Take `Cc1ccc(F)cc1NC(=O)C(C)Nc1cnn(C)c1` (stereo not given): for the setting “50 µM”, the “Percent Effect” value is given as 17.75%.

Take `O=C1CCCN1CCCNS(=O)(=O)c1ccc(Br)s1`: the “Percent Effect” value (50 µM) stood at -1.058%.

With `CCC(C)N(CC(=O)OC)Cc1nccn1C` (stereo not given), the “Percent Effect” value (50 µM) is 1.211%.

In the case of `CNCC(=O)Nc1ccccc1OC`, the “Percent Effect” value (50 µM) is listed as 7.8%.

In the case of `CCN1CCCC1CNC(=O)CN(C)S(C)(=O)=O` (stereo not given), for the setting “50 µM”, the “Percent Effect” value amounted to -8.865%.
